Assay outcomes (PubChem)
NRP1-CendR mod: modulators of CendR peptide binding to NRP-1, primary screen, biochemical, fluorescence polarization, uHTS; inhibition, % at 25 µM; Neuropilin-1 (Homo sapiens), O14786; hit rate 0.85% among 360,000; AID 602438, 2012; FAM-RPARPAR peptide binding to NRP-1;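 active = inhibition or corrected inhibition above about 18%, plus a signal ratio from 0.5 to 1.5, limit read from the data, passing the limit was not always enough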
Target sequence (O14786 whole entry, looked up): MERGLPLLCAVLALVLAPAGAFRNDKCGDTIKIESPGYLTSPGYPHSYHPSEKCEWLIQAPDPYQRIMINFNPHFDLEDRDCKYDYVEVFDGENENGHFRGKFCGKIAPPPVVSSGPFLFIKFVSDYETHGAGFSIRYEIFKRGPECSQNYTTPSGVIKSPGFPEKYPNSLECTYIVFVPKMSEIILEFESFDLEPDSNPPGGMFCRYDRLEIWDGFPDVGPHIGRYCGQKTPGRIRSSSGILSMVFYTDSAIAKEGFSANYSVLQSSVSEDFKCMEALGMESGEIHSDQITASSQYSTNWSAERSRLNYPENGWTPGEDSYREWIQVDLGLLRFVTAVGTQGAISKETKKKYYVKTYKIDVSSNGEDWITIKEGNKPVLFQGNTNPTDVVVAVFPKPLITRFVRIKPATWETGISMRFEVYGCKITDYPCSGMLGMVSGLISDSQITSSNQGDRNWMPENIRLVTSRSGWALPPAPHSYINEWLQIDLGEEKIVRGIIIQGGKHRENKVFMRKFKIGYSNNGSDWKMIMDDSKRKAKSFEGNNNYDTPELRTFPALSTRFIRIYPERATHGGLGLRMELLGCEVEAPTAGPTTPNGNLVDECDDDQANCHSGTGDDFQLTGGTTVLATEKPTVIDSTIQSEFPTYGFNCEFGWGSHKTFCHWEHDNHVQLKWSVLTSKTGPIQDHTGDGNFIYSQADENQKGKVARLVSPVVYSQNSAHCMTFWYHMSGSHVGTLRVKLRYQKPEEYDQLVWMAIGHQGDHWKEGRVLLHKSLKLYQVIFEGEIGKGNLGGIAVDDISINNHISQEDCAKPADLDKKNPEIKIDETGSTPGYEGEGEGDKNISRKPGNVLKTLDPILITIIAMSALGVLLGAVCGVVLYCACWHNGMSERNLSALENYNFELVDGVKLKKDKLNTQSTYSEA
ADAM10 inh: human ADAM10 inhibitors, primary screen, biochemical, QFRET, HTS; Disintegrin and metalloproteinase domain-containing protein 10 (Homo sapiens), O14672; inhibition, % at 7 µM; recombinant ADAM10, EDANS/DABCYL FRET peptide cleavage, 3 h; hit rate 0.62% among 370,000; AID 720582, 2013;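 active = inhibition above a per-campaign cutoff equal to the mean of compounds falling between control-based bounds plus 3 SD, cut at about 20% in these data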;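 also: 0% = DMSO wells while the 100% control is not disclosed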
ADAM17 inh: ADAM17 inhibitors, primary screen, biochemical, QFRET | recombinant ADAM17, EDANS/DABCYL FRET peptide cleavage | Disintegrin and metalloproteinase domain-containing protein 17 (Homo sapiens), P78536 | hit rate 0.83% among 370,000 | inhibition, % at 6.95 µM;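 active = inhibition above the mean of compounds lying between control limits plus 3 SD, set per campaign, cut at about 8.5% in these data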;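 also: 0% = DMSO-only wells as the low control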
sPLA2-III inh: human group III sPLA2 inhibitors, primary screen, biochemical, QFRET, BODIPY PC-A2 liposome substrate | QFRET BODIPY PC-A2 liposome hydrolysis, fluorescence | inhibition, % at 12.2 µM | Group 3 secretory phospholipase A2 (Homo sapiens), Q9NZ20 | hit rate 0.56% among 370,000 | AID 743126, 2013;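 active = inhibition above mean plus 3 SD of compounds lying within the high and low control bounds, cut at about 19% in these data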;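 also: 0% = median of test compound wells and 100% = no enzyme DMSO wells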
proKLK7 act: proKLK7 zymogen activators, primary screen, biochemical, fluorescence intensity; activation, % at 7 µM; hit rate 0.9% among 370,000; Kallikrein-7 (Homo sapiens), P49862; purified proKLK7, EDANS-DABCYL substrate fluorescence; 100% is mature enzyme control, 0% vehicle;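 active = activation above the mean of all tested compounds plus 3 SD, computed per campaign excluding outliers beyond control limits, cut at about 13% in these data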
sPLA2 confirm: human group III sPLA2 inhibitors, confirmation, biochemical, QFRET, triplicate; shares compounds with sPLA2-III inh; recombinant hGIII-sPLA2, BODIPY PC-A2 QFRET fluorescence; inhibition, % at 12.2 µM; hit rate 34% among 2,000;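 active = mean inhibition across triplicates above the hit cutoff set in the earlier primary screen, cut at about 19% in these data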;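 also: 0% = enzyme with DMSO and 100% = DMSO wells lacking enzyme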
BODIPY interf: 535nm fluorescence optical interference, confirmation, artefact control for HGIII-sPLA2 inhibitor project, biochemical, QFRET. AID 743282, 2014. inhibition, % at 12.2 µM. shares compounds with sPLA2-III inh. hit rate 8.5% among 2,000. BODIPY FL product fluorescence interference;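 active = average inhibition above the solvent-only control mean plus 3 SD, cut at about 6% in these data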;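 also: 0% = DMSO with substrate plus product and 100% = DMSO with substrate alone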
BODIPY interf DR: 535nm fluorescence optical interference, dose response, artefact control for HGIII-sPLA2 inhibitor project, biochemical, QFRET; shares compounds with sPLA2-III inh; BODIPY FL product fluorescence interference, cell-free; IC50, µM; 240 tested, under 10 active; AID 743455, 2014;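 active = IC50 at or below 10 µM; inactive = IC50 above 10 µM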
Starred values were filed as active, the others as inactive; i = inactive; . = no result shown; ! = a repeat was not active. Sampled rows, rich in hits. Any-hit rate of the full collection: about 3.4%.

SMILES	NRP1-CendR mod	ADAM10 inh	ADAM17 inh	sPLA2-III inh	proKLK7 act	sPLA2 confirm	BODIPY interf	others
COc1ccc(/C=C(\C#N)c2nc3ccc(C)cc3[nH]2)cc1Oc1ccc(C(F)(F)F)cc1[N+](=O)[O-]	-4	-3	-4	20*	-2	-5	-13
COc1cc(C(=O)NNc2nc3cc4c(cc3s2)OCO4)cc(OC)c1OC	-5	-4	-3	19*	1	18	-5
CCC(=O)NC(c1ccco1)c1cc(Br)c2cccnc2c1O (centres undefined)	-3	10	2	23*	0	16	-8
CC(CCl)n1c(=O)c2ccccc2n1C(=O)c1ccccc1 (centres undefined)	12	-24	-5	24*	4	4	-10
O=C(Nc1cc(Cl)ccc1F)C1CCCN1S(=O)(=O)c1cccc2cccnc12 (centres undefined)	.	-3	-3	6	0	.	.
CC(C)(C)c1ccc(C#C[C@@H]2C=C[C@@H](O)[C@@H](CO)O2)cc1	.	-1	-3	20*	1	-2	-12
Cc1ccccc1OCC(=O)NNC(=S)NC(=O)c1ccccc1[N+](=O)[O-]	-7	12	5	23*	0	28*	-4	BODIPY interf DR=>122
CCCC(=O)OC12CCCN(C1)/C(=C/c1ccc(OC)cc1)C2 (centres undefined)	.	0	0	4	0	.	.
CCC(=O)Nc1ccc(C(=O)NNC(=O)CCCCC(=O)NNC(=O)c2ccc(NC(=O)CC)cc2)cc1	-6	-18	2	22*	0	2	-10
Cc1ccccc1NC(=O)Nc1ccc2c(c1)C(=O)N(C)[C@H]1CC[C@H](CC(=O)NCC3CC3)O[C@@H]1CO2	.	5	-10	-22	0	.	.
Cc1ccc(S(=O)(=O)N2CCCC2C(=O)N2CCN(c3ccccc3)CC2)cc1 (centres undefined)	.	2	2	-3	0	.	.
S=C(Nc1ccc(Cl)cc1)c1nc2ccccc2[nH]1	-8	10	3	30*	1	36*	2	BODIPY interf DR=>122
Nc1nc(-c2ccccc2)c(N=Nc2ccc(Cl)cc2)s1	-4	-2	0	19*	-1	34*	7.1*
CCN(CC)c1ccc(/C=N/NC(=S)NCc2ccccc2)c(O)c1	-15	-42	-9	36*	-4	25*	11*
O=C(NNC(=S)Nc1cccc(C(F)(F)F)c1)c1cccc(Cl)c1	-7	6	8	24*	0	33*	6.5*
CCCC(=O)NC(c1ccccc1Cl)c1ccc2cccnc2c1O (centres undefined)	1	9	3	30*	0	26*	1
Cc1ccc(C(=O)N/C(=C\c2sccc2C)C(=O)NCc2ccncc2)cc1	-12	3	-1	6	0	.	.
CC[C@H]1CN2CCc3cc(OC)c(OC)cc3C2C[C@@H]1C[C@H]1NCCc2cc(OC)c(OC)cc21 (some centres undefined)	5	-6	-5	-12	1	.	.
COC(=O)[C@]12C[C@H](CC(=O)NCc3ccccc3)C(=O)N(CCc3ccc(OC)c(OC)c3)C1=C[C@H](COCc1ccccc1)O[C@@H]2C	.	-1	-2	-7	1	.	.
Cc1ccccc1NC(=S)c1nc2ccccc2[nH]1	7	-1	2	45*	0	31*	3	BODIPY interf DR=>122
COc1ccc2c(c1)[C@@]1(OCCC=C[C@H]1C)C(=O)N2CC1CC1	.	1	-1	0	1	.	.
CSc1cccc(NC(N)=O)c1	1	1	-4	-1	-1	.	.
CN1C2=N[C@@H](c3ccc4c(c3)OCO4)CC(=O)N2/C(=C\c2ccccc2)[C@H]1c1ccccc1	.	1	0	-8	.	.	.
O=C(Nc1ccc2c(c1)OCO2)OC1CC2CC1[C@H]1CCCCN1[C@H]2Cc1ccccc1 (some centres undefined)	.	-2	-2	-5	0	.	.
CC(=O)N1CCN(c2cc(-c3ccco3)nc3cc(-c4ccccc4)nn23)CC1	.	i	-416	8	.	.	.
SMILES	NRP1-CendR mod	ADAM10 inh	ADAM17 inh	sPLA2-III inh	proKLK7 act	sPLA2 confirm	BODIPY interf	others
C=CCNC(=O)/C(=C/c1cn(-c2ccccc2)nc1-c1cccc([N+](=O)[O-])c1)NC(=O)c1ccccc1	8	7	-1	21*	0	-12	-24
CC(C)OC(=O)c1c(N)sc2c1CCCC2	12	12	0	20*	-1	18	-4
CCN(CC)S(=O)(=O)c1ccc(C(=O)Oc2coc(CSc3nc(C)cc(C)n3)cc2=O)cc1	8	-6	-1	21*	0	-29	-29
O=C(/C=C/c1ccccc1)NC(=S)NNC(=O)c1cnccn1	3	7	3	25*	0	34*	-1	BODIPY interf DR=>122
COc1ccc(-c2cc(C(=O)NN=Cc3cccn3C)[nH]n2)cc1	.	-9	-1	-2	0	.	.
COC(=O)[C@]12C[C@H](CC(=O)NCCCCc3ccccc3)C(=O)N(Cc3ccco3)C1=C[C@H](COCc1ccccc1)O[C@@H]2C	.	7	2	-17	0	.	.
Cc1cc(C(=O)O)c(CSc2ncn[nH]2)o1	10	1	-3	21*	0	0	-5
CNC(=S)N1CCN(c2nc(-c3ccc(F)cc3)cs2)CC1	-1	-2	-2	20*	0	14	-1
COc1ccc(C2C(C(=O)Nc3cccnc3)=C(C)Nc3nc(-c4cccs4)nn32)cc1 (centres undefined)	4	-8	-3	-28	0	.	.
CCCN1CCS(=O)(=O)N(Cc2cn(Cc3ccc(C)cc3)nn2)C(C(=O)OC)C1 (centres undefined)	.	4	2	10	0	.	.
Cc1ccc(-n2c(SCC(=O)c3ccc(O)c(O)c3)nnc2-c2ccccc2)cc1	.	16	5	17	0	.	.
C[C@@H]1CNC(=O)c2c(C(=O)N(C)Cc3ccccc3)ncn21	.	-6	-4	15	0	.	.
CC(=NNc1nc2ccccc2s1)c1ncccn1	-7	1	1	-4	0	.	.
CC(C)[C@H]1/C(=C/C2CC2)N2C(=O)C[C@H](c3cccc(C(F)(F)F)c3)N=C2N1Cc1ccc2c(c1)OCO2	.	6	1	-3	.	.	.
COc1ccc(CN2C(=O)[C@@](O)(c3cccn3C)c3cc(F)ccc32)cc1	.	1	-4	-12	0	.	.
O=C(NCCc1ccccc1F)c1cc2ccccn2n1	.	-7	-2	-4	0	.	.
S=c1[nH]nc(Cc2cccc3ccccc23)o1	5	-2	-1	24*	1	14	3
COc1cc(/C=c2\s/c(=C(/C#N)C(=O)N3CCCC3)n(-c3ccccc3)c2=O)ccc1O	-84	0	-2	0	1	.	.
COc1ccc(NC(=S)NCc2ccc3c(c2)cc(C)n3C)cc1	-2	-20	-2	22*	0	2	-2
